Drawing on PubChem BioAssay (Tox21), this text covers Potency, outcome and max activation for twelve compounds.

Test [1] in a line: Human pregnane X receptor (PXR) small molecule agonists, qHTS cell viability counter screen (AID 1346977). Further: nearly all actives have a fitted effect of over 50% in size. In outline:
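Readout is CellTiter-Fluor fluorescence from PXR-Luc HepG2 cells. Plated cells rested 5hr, then were treated with compounds for 24hr at 37C and 5% CO2, with reagent present during the last hour.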
(In general: Quantitative high-throughput screening tests each substance at several concentrations.)

Test [2] in a line: Caspase-3/7 induction in HepG2 cells by small molecules, qHTS assay (AID 1346978). Further: nearly all actives have a fitted effect of over 15% in size. An outline of the steps:
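Caspase-3/7 induction was measured by Caspase-Glo 3/7 luminescence (30 min, room temperature) after a 17 hr compound exposure of wild-type HepG2 cells seeded at 2,000 per well and pre-incubated 5 hr.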

A short description of test [3]: Caspase-3/7 induction in CHO-K1 cells by small molecules, qHTS cell viability counter screen (AID 1346979). Further: nearly all actives have a fitted effect of over 35% in size. Further: potency means the concentration at half of the fitted maximal effect. An outline of the steps:
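To flag cytotoxic compounds, treated CHO-K1 wild-type cells were given CellTiter-Fluor at 16hr and read fluorescently after 1hr at 37C; the caspase-3/7 luminescence was measured in these same wells.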

The nature of test [4]: Caspase-3/7 induction in CHO-K1 cells by small molecules, qHTS assay (AID 1346980). Further: nearly all actives have a fitted effect of over 15% in size. In outline: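 Luminescent Caspase-Glo 3/7 read (30min, room temperature) quantified apoptosis induction. Cells were wild-type CHO-K1, treated with compound for 17hr at 37 C and 5% CO2.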
Test [5] can be described thus: Caspase-3/7 induction in HepG2 cells by small molecules, qHTS cell viability counter screen (AID 1346981). Further: series mostly up to about 92 µM; nearly all actives have a fitted effect of over 30% in size. In outline:
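CellTiter-Fluor fluorescence measured viability in the same wells used for Caspase-Glo 3/7. HepG2 (wild type) at 2,000 cells/well were pre-incubated 5 hr, dosed, and given reagent at 16 hr, with 1 hr further at 37C.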

Test [6] has as its target Cytochrome P450 2C19 (Homo sapiens) (UniProt P33261). Put plainly: Cytochrome P450 Family 2 Subfamily C Member 19 (CYP2C19) small molecule antagonists: luciferase reporter qHTS assay (AID 1671197). Further: nearly all actives have a fitted effect of over 65% in size. Further: potency means the concentration at half of the fitted maximal effect. In outline:
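CYP2C19 P450-Glo, 1536-well qHTS. Cpd + enzyme/proluciferin substrate 10 min RT; + NADPH regen, 37C 1 h; stop with luciferin detection reagent, 20 min RT, luminescence (RLU). Pos ctrl ketoconazole.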
For orientation: A reporter such as luciferase makes a cellular process visible.

Test [7] concerns the target Cytochrome P450 1A2 (Homo sapiens) (UniProt P05177). Put plainly: Cytochrome P450 Family 1 Subfamily A Member 2 (CYP1A2) small molecule antagonists: luciferase reporter qHTS assay (AID 1671199). Further: nearly all actives have a fitted effect of over 50% in size. Further: potency means the concentration at half of the fitted maximal effect. In outline:
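Luminescence from luciferin formed by CYP1A2 from a proluciferin substrate, read 20 min after detection reagent. Compound was pre-incubated 10 min with enzyme-substrate, and reaction started with NADPH regeneration solution for 1 h at room temperature; furafylline control.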

In test [8] the target is Voltage-gated inwardly rectifying potassium channel KCNH2 (Homo sapiens) (UniProt Q12809). Put plainly: Human Ether-a-go-go-Related Gene (hERG) channel small molecule antagonists: fluorescence cell-based qHTS assay (AID 1671200).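 Further: hERG-expressing U2OS cells given a thallium stimulus after FluxOR II dye loading; series mostly up to about 77 µM; nearly all actives have a fitted effect of over 50% in size.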 In outline: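 Measured: Tl+ flux via fluorescence (480/540 nm) in hERG-expressing U2OS cells after 1 h dye loading at room temperature.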
Voltage-gated inwardly rectifying potassium channel KCNH2 (Homo sapiens), sequence (Q12809 whole entry, looked up): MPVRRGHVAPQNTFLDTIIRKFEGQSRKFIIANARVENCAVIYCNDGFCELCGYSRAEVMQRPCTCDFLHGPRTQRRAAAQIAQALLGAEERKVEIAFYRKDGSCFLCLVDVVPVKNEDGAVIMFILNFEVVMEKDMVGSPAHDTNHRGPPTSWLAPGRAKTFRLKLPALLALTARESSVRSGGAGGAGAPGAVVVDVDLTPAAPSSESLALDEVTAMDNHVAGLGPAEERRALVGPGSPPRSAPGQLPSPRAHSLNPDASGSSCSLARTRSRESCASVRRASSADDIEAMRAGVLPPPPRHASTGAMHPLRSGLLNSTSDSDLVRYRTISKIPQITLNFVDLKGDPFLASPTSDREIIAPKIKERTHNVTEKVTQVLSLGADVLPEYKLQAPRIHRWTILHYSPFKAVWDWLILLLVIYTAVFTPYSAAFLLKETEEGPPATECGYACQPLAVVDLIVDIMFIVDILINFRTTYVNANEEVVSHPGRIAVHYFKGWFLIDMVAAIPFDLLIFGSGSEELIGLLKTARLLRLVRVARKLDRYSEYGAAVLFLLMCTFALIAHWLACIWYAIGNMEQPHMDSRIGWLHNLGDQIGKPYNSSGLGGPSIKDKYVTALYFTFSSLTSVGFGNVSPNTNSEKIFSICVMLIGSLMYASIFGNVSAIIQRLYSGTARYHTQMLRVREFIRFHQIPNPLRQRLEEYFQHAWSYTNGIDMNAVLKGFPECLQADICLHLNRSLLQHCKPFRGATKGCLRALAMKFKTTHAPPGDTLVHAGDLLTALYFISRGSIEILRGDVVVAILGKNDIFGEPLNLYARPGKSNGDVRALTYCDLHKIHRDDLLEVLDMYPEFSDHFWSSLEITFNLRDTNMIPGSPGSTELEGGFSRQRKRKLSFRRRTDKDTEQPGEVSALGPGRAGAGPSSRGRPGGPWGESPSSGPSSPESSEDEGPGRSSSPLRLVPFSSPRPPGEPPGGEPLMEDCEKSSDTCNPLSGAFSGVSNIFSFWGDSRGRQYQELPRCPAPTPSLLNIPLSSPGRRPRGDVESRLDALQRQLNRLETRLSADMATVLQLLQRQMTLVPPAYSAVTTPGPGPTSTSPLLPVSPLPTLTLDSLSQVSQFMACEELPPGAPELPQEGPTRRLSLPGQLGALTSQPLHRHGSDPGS
In test [9] the target is Cytochrome P450 3A4 (Homo sapiens) (UniProt P08684). Put plainly: Cytochrome P450 Family 3 Subfamily A Member 4 (CYP3A4) small molecule antagonists: luciferase reporter qHTS assay (AID 1671201). Further: nearly all actives have a fitted effect of over 50% in size. Further: potency means the concentration at half of the fitted maximal effect. An outline of the steps:
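Setup: enzyme-substrate mix, compound pin transfer, 10 min RT. Reaction: NADPH regeneration solution, 1 h RT. Readout: detection reagent stops turnover, luminescence measured after 20 min, expressed in relative luminescence units.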

Test [10] deals with Nuclear receptor subfamily 1 group I member 2 (Homo sapiens) (UniProt O75469). Put plainly: Human pregnane X receptor (PXR) small molecule agonists, qHTS assay (AID 1346982). Further: nearly all actives have a fitted effect of over 35% in size. Further: potency means the concentration at half of the fitted maximal effect. In outline:
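Agonist mode: luminescence from ONE-Glo after 24 h compound exposure at 37C in HepG2 cells carrying hPXR-responsive CYP3A4 luciferase, plated in charcoal-stripped serum medium 5 h beforehand.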

Test [11] shares this target. Put plainly: CYP3A4 induction through human pregnane X receptor (PXR) by small molecules, qHTS assay (AID 1346984). Further: nearly all actives have a fitted effect of over 40% in size. An outline of the steps:
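Read-out is luminescence after One-Glo addition, following a 3 hr, 37C incubation with Luciferin-IPA CYP3A4 substrate (3uM final). Before that, compounds were on DPX-2 cells (HepG2 co-transfected with PXR element plus CYP3A4-promoter luciferase) for 24 hr at 37C.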

Test [12] shares this target. Put plainly: Human pregnane X receptor (PXR) activation by small molecules, qHTS assay (AID 1346985). Further: nearly all actives have a fitted effect of over 40% in size. Further: potency means the concentration at half of the fitted maximal effect. In outline:
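DPX-2 cells (HepG2 co-transfected with a PXR response element and a CYP3A4-promoter luciferase construct) were seeded at 2,000 per well, rested 5 hr at 37C, then exposed to DMSO-dissolved compounds for 24 hr. Activation was read as luciferase luminescence.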

Test [13] has as its target Cytochrome P450 2D6 (Homo sapiens) (UniProt P10635). Put plainly: Cytochrome P450 Family 2 Subfamily D Member 6 (CYP2D6) small molecule antagonists: luciferase reporter qHTS assay (AID 1671196). Further: nearly all actives have a fitted effect of over 50% in size. Further: potency means the concentration at half of the fitted maximal effect. In outline: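 CYP2D6 activity was followed as luminescence from its luciferin product after a 1 h NADPH-driven reaction at room temperature. Enzyme-substrate mix and compound were pre-incubated for 10 min, and the signal was read 20 min after adding detection reagent.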

The target in test [14] is Cytochrome P450 2C9 (Homo sapiens) (UniProt P11712). Put plainly: Cytochrome P450 Family 2 Subfamily C Member 9 (CYP2C9) small molecule antagonists: luciferase reporter qHTS assay (AID 1671198). Further: nearly all actives have a fitted effect of over 50% in size. Further: potency means the concentration at half of the fitted maximal effect. In outline: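 Enzyme-substrate mix preincubated with compound 10 min at room temperature; reaction started with NADPH regeneration solution, 1 h 37C. Luminescent luciferin product read after 20 min detection reagent.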
Cytochrome P450 2C9 (Homo sapiens), sequence (P11712 whole entry, looked up): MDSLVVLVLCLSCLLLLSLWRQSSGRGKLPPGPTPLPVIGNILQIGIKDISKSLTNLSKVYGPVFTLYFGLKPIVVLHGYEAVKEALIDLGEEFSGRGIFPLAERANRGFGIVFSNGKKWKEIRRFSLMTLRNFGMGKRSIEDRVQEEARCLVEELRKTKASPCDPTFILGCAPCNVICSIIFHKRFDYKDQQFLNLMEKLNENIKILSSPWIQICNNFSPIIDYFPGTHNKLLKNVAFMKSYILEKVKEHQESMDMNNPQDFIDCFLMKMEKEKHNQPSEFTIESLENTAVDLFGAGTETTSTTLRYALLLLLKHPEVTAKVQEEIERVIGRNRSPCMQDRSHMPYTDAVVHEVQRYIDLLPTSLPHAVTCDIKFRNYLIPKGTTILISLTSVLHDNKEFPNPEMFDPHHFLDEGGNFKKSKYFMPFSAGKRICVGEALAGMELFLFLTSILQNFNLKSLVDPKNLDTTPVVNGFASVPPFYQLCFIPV

The target of test [15] is Nuclear receptor subfamily 1 group I member 2 (Rattus norvegicus) (UniProt Q9R1A7). Put plainly: Rat pregnane X receptor (rPXR) activation by small molecules, qHTS assay (AID 1346983). Further: nearly all actives have a fitted effect of over 20% in size. The note with it: rPXR luciferase reporter cells, One-Glo luminescence, 24 h; max activation: stronger effect = higher value. An outline of the steps: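 Luminescent readout (One-Glo luciferase, 30 min room temperature) followed 24 hr compound treatment at 37 C of rPXR cells plated 2,000 per well and preincubated 5hr; qHTS format with compounds delivered in DMSO.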
Nuclear receptor subfamily 1 group I member 2 (Rattus norvegicus), sequence (Q9R1A7 whole entry, looked up): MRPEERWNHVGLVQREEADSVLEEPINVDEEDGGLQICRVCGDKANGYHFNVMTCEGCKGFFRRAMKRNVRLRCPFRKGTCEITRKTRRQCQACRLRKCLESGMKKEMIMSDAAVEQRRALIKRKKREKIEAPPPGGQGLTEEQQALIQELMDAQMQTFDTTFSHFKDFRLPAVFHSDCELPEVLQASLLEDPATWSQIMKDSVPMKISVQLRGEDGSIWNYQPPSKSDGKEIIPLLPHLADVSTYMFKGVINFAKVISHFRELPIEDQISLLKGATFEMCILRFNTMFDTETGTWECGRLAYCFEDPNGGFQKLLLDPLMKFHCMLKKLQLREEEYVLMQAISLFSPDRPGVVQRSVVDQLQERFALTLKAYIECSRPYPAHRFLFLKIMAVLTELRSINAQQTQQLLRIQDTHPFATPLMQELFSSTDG

Where “and” joins values, the source holds several entries; their conditions need not be identical. Equal entries are not always repeated. Unmarked numbers belong to inactive results. Inconclusive results are not listed. Calls of active or inactive are those of the source. The call rests on the fitted dose curve; in most records, active means well fitted curve in the direction sought with a large enough effect in the repeat runs; inconclusive means weak or mixed curves; inactive means no such curve, though single readings can be large; an effect the other way counts as inactive or inconclusive.
On the % scale 0 is the no-effect control and ±100 the full control effect.

Cytochrome P450 1A2 (Homo sapiens), sequence (P05177 whole entry, looked up): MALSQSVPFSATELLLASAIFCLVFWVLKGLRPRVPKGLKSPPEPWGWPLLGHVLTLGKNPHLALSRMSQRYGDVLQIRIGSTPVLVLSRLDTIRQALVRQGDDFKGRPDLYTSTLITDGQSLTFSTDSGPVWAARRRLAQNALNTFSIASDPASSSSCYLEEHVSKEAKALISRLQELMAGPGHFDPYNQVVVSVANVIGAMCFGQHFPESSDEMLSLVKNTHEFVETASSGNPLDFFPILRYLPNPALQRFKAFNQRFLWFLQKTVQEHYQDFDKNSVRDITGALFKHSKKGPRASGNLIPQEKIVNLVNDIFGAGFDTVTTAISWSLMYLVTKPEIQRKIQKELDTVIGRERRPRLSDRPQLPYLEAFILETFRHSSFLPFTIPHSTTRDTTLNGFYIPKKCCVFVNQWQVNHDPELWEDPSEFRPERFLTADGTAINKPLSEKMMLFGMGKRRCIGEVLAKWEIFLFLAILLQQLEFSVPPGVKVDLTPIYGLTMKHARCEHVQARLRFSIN
Cytochrome P450 2C19 (Homo sapiens), sequence (P33261 whole entry, looked up): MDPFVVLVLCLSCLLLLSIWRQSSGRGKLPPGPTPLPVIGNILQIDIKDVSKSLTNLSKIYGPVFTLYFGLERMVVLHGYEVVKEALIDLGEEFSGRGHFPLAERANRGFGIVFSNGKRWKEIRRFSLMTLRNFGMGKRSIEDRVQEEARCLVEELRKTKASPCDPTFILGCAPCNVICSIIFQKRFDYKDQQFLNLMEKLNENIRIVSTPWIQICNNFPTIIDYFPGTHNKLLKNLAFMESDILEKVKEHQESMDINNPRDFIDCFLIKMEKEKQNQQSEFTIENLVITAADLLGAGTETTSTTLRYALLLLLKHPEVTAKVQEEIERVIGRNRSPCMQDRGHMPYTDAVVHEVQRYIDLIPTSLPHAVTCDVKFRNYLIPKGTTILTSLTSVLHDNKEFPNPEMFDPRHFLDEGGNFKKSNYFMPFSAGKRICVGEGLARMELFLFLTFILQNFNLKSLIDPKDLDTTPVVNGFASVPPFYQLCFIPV
Nuclear receptor subfamily 1 group I member 2 (Homo sapiens), sequence (O75469 whole entry, looked up): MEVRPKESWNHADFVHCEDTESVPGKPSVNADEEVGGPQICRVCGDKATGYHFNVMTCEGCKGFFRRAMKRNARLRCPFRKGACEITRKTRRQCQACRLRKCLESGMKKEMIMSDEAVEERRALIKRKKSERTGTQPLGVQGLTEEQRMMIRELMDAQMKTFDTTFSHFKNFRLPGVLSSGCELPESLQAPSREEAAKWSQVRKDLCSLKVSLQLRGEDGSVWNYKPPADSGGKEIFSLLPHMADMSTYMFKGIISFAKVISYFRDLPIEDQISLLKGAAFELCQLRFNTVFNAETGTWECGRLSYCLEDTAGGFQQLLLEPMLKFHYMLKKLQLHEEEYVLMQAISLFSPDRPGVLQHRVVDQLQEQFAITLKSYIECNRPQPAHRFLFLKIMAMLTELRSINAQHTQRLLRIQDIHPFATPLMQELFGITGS
Cytochrome P450 3A4 (Homo sapiens), sequence (P08684 whole entry, looked up): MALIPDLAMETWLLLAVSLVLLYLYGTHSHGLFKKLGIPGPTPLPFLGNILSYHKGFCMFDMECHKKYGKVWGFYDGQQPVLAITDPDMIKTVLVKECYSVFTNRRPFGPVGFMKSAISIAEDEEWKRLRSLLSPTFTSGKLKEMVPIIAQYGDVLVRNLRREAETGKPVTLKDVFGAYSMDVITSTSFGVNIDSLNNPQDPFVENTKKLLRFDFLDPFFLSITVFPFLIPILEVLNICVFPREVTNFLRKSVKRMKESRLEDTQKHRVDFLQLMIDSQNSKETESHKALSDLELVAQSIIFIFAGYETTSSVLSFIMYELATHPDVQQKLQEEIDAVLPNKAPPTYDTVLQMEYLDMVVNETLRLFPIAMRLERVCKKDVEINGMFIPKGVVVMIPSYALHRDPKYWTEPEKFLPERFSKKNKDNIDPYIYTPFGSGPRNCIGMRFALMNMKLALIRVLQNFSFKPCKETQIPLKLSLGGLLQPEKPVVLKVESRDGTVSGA
Cytochrome P450 2D6 (Homo sapiens), sequence (P10635 whole entry, looked up): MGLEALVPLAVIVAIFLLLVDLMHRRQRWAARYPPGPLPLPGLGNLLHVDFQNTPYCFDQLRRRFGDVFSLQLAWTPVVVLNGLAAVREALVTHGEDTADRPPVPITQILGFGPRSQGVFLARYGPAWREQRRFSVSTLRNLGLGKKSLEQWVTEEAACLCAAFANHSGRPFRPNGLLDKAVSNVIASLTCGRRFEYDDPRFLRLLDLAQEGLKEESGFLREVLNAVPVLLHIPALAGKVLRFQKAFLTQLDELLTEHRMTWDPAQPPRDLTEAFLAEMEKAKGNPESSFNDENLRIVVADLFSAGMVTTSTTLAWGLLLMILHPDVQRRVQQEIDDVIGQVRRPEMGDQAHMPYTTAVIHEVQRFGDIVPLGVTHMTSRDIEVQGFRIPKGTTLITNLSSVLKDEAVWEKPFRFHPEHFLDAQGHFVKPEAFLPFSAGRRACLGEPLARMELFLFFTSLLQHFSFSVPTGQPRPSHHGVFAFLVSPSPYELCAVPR

Take `CC(=O)Nc1ccc(N)cc1`: the Potency result in [1], in test [2], in test [3], in test [5], in test [6] and in test [8] was “inactive” each time. Moreover, the outcome in test [4] was inactive. For the same compound, the Potency in test [7] is 40.5 µM (active); in [9], 28.7 µM (active).

Consider `Cc1oncc1C(=O)Nc1ccc(C(F)(F)F)cc1`, for which the Potency result in test [1], in test [2], in [3], in [5], in test [11] and in [8] was “inactive” each time. In addition, the Potency in test [10] is 12.2 µM (active) and 1.5 µM (active); in [12] it was 0.708 µM (active); in [13] it was 31.7 µM (active); in test [6], 8.94 µM (active) and 8.71 µM (active); in test [14], 25.2 µM (active) and 15.5 µM (active); in test [7] it was 1.59 µM (active) and 911 nM (active).

Take `CC(C)CCCCCOC(=O)CCCCC(=O)OCCCCCC(C)C`: the Potency result in [1], in test [2], in test [3], in test [5], in test [6] and in test [7] was “inactive” throughout. Also, the Potency entry in [8] is “inactive”. Also, the compound was classed as inactive in [4]. The values for the Potency in [14] and in test [9] were 63.3 µM (active) and 35.6 µM (active), respectively.

As to `NC(=O)Nc1ccc(Cl)c(Cl)c1`, the Potency entry in test [1], in [2], in test [3], in [5] and in [9] was “inactive” in each case. The compound was classed as inactive in test [4]. For the same compound, the figures for the Potency in [10] and in test [7] were 48.4 µM (active) and 8.91 µM (active), respectively.

Consider `Cc1oc(C)c(C(=O)Nc2ccccc2)c1C`, for which the Potency entry in [1], in [2], in test [5], in test [8] and in test [9] was “inactive” throughout. The Potency in [3] is 27.3 µM (active); in test [13], 56.4 µM (active); in [6] it was 35.6 µM (active); in [14], 35.6 µM (active); in test [7], 15.9 µM (active). In addition, the outcome in [4] was inactive.

`O=C(Nc1ccc([N+](=O)[O-])cc1)Nc1ccc([N+](=O)[O-])cc1`: the Potency entry in test [1], in test [2], in test [3], in test [5], in [10] and in [11] was “inactive” in each case. Moreover, the Potency result in test [12], in test [13], in test [6], in [14], in test [7] and in [8] was “inactive” each time. Also, in [9], the Potency entry is “inactive”. For the same compound, in test [15], the max activation is -0.532%.

Take `C=CC(C)(O)CCCC(C)CCCC(C)CCCC(C)C` (stereo unspecified): the Potency result in test [1], in test [2], in test [3], in [5], in test [6] and in test [8] was “inactive” throughout. Further, the Potency result in test [9] was “inactive”. Further, the call in test [4] was inactive. For the same compound, the Potency in [10] was 24.2 µM (active); in [7], 35.4 µM (active).

Turning to `COc1cc2c(cc1OC)-c1cc(=Nc3c(C)cc(C)cc3C)n(C)c(=O)n1CC2`, the Potency entry in test [1], in test [2], in test [11] and in test [7] was “inactive” in each case. For the same compound, the Potency in [3] was 29.8 µM (active); in test [10], 9.44 µM (active); in test [12] it was 6.31 µM (active); in test [13] it was 13.8 µM (active); in [6], 17.4 µM (active); in [14] it was 1.1 µM (active). Further, in test [4], the call was inactive.

With `CC(=O)Nc1ccccc1C`, the Potency entry in test [1], in test [2], in [3], in test [5], in [10] and in [14] was “inactive” each time. The Potency result in test [7], in test [8] and in [9] was “inactive” throughout. Moreover, the call in test [4] was inactive.

On to `CCCCCCOC(=O)C(C)C`, for which the Potency entry in test [1], in test [2], in test [3], in test [5], in [10] and in [14] was “inactive” in each case. Also, the Potency result in test [8] and in test [9] was “inactive” throughout. The call in test [4] was inactive.

Turning to `CCOCCn1c(C2CCN(CCc3ccc(C(C)(C)C(=O)O)cc3)CC2)nc2ccccc21`, the Potency result in test [1], in [2], in test [3], in test [5], in test [10] and in test [6] was “inactive” in each case. The Potency result in [14] and in test [9] was “inactive” in each case. Further, the call in [4] was inactive.

In the case of `Cc1cc(C(=C2C=CC(=Nc3ccc(S(=O)(=O)O)cc3S(=O)(=O)O)C=C2)c2ccc(Nc3ccc(S(=O)(=O)O)cc3)cc2)ccc1N`, the Potency result in [1], in [2], in [3], in [10], in test [7] and in [8] was “inactive” in each case. Moreover, the Potency result in test [9] is “inactive”. Also, the outcome in test [4] was inactive.
